Experimental data: the supplement of paper PMC11001985

Compound: C#CCNC(=O)CCSSCCC(=O)NCCc1ccc(C=O)c(C=O)c1
Test: lysine labeling ratio R10:1 (500 µM / 50 µM probe), SILAC-ABPP in living cells; higher = lower intrinsic lysine reactivity toward the probe, active = 2 or less
Conditions: HeLa; probe concentrations 500 vs 50 µM
Outline: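 R, given per lysine, is the filtered median high-probe/low-probe MS1 peptide ratio, with the median then taken across forward and reverse replicates. Cells were living SILAC light and heavy HeLa cells in PBS at room temperature, labelled with 50 µM or 500 µM of an alkyne-tagged, disulfide-linked lysine probe. The ceiling applied is 20.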

UniProt P35241, sequence (P35241 whole entry): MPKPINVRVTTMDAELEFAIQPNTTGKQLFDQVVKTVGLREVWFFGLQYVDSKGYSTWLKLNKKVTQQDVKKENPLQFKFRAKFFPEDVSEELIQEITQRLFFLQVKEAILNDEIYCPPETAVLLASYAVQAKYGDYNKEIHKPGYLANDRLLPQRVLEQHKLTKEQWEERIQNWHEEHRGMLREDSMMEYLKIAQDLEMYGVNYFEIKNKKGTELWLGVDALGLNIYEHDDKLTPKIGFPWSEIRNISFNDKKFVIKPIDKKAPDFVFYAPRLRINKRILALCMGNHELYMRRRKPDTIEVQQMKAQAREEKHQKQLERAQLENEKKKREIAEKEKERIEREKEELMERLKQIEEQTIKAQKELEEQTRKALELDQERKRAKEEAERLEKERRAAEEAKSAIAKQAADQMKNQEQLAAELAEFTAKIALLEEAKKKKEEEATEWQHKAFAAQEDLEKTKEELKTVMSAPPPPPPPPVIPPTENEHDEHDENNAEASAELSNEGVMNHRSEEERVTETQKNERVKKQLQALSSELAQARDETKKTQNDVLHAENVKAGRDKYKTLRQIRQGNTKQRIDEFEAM
UniProt Q9HCM3, sequence (Q9HCM3 whole entry): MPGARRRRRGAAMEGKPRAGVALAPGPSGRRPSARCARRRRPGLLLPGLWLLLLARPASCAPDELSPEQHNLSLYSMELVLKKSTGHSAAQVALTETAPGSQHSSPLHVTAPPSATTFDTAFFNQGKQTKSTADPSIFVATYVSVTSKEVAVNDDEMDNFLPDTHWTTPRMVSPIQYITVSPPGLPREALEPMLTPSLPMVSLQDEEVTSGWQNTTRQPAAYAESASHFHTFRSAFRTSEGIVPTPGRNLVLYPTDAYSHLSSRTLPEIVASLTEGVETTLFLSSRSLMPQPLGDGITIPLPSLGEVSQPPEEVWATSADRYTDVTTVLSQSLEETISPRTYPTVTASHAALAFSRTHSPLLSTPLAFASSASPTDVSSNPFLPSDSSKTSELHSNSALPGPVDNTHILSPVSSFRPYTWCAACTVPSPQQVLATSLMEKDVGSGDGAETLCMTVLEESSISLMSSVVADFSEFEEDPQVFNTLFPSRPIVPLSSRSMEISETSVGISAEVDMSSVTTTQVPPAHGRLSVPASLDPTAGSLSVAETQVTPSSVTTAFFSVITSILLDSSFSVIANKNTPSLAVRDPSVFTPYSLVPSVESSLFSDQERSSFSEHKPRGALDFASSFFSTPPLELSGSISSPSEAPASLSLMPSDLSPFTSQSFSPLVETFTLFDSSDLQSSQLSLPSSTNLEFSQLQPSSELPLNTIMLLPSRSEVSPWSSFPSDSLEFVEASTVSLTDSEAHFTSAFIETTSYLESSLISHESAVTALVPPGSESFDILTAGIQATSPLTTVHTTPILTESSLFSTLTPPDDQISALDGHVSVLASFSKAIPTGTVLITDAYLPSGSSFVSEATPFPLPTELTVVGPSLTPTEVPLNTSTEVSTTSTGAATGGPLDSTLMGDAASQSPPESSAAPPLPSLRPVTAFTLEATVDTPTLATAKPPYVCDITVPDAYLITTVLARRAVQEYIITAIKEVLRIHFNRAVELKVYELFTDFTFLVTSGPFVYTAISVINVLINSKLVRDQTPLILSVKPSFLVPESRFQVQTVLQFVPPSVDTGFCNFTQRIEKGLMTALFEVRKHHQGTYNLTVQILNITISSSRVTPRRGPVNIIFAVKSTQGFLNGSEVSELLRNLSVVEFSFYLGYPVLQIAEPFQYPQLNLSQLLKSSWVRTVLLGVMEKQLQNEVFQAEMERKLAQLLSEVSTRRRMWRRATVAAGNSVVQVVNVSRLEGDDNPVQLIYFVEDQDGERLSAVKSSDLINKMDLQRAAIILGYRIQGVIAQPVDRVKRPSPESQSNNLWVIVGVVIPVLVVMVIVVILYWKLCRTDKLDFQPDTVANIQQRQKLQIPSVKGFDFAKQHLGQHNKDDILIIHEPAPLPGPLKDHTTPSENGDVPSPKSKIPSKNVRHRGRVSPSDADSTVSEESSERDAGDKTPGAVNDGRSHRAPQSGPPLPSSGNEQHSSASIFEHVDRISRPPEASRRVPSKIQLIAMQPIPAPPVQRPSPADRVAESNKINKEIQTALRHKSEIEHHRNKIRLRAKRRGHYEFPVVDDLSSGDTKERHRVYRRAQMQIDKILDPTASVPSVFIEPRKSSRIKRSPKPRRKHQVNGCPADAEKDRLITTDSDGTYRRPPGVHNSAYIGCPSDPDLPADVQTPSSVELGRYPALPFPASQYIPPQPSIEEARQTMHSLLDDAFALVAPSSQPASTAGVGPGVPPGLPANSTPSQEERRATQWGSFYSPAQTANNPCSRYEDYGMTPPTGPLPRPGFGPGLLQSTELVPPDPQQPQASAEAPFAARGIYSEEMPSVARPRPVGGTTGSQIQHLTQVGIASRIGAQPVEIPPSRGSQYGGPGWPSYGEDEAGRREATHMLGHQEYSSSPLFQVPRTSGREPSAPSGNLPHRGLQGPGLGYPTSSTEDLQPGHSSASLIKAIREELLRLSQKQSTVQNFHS
UniProt Q16762, sequence (Q16762 whole entry): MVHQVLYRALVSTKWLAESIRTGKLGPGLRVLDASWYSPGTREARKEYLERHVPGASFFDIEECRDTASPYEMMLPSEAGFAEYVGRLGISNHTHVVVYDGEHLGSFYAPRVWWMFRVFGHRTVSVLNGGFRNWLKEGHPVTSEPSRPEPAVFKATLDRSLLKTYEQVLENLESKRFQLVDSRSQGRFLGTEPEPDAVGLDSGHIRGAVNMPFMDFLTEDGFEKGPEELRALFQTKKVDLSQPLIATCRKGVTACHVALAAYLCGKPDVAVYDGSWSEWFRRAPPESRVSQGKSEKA
UniProt P01893, sequence (P01893 whole entry): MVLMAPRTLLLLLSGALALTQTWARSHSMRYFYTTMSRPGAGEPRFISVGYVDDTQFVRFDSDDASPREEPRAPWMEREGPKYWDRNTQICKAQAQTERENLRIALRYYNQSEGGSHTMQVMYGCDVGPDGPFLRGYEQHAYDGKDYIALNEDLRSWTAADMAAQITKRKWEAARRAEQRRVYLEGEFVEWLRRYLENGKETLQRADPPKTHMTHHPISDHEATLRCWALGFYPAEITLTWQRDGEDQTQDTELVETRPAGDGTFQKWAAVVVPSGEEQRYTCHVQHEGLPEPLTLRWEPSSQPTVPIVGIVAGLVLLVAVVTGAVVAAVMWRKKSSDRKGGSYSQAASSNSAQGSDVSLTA
UniProt P26038, sequence (P26038 whole entry): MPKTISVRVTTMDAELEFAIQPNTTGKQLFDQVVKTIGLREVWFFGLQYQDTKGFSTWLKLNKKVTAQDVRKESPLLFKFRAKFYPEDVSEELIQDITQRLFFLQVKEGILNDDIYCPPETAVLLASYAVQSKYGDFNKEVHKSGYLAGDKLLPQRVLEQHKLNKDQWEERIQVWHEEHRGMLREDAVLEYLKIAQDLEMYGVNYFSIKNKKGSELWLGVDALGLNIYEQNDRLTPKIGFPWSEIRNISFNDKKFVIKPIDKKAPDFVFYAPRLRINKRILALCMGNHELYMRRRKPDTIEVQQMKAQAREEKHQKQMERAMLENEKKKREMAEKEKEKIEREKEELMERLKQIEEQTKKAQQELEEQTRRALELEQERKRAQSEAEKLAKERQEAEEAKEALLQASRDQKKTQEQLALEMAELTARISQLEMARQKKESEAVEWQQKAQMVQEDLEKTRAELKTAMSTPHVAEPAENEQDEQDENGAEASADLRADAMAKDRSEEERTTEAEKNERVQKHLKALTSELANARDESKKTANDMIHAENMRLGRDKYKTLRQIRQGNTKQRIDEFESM
UniProt P38159, sequence (P38159 whole entry): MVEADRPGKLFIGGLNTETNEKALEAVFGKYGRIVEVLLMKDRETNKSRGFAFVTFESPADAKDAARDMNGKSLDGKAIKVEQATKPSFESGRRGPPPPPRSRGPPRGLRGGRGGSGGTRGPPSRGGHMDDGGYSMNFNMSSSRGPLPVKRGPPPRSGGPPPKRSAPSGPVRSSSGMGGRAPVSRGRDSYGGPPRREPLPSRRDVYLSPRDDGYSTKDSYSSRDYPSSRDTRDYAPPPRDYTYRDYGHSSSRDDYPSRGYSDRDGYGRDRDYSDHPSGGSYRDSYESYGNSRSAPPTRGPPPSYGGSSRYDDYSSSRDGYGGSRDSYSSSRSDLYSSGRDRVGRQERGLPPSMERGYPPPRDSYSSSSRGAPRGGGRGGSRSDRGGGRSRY
UniProt P15151, sequence (P15151 whole entry): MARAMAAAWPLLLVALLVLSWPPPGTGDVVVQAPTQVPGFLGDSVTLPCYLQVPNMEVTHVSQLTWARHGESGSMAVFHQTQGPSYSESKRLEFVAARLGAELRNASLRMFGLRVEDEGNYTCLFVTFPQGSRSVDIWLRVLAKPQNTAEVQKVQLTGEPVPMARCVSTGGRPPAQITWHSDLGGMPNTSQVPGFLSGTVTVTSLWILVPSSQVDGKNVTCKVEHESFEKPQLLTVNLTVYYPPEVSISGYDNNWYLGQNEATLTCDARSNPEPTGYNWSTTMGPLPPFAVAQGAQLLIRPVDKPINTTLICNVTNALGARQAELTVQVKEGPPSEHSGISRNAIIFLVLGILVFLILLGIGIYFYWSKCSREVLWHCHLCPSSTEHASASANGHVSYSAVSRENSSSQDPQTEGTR
UniProt Q9UL46, sequence (Q9UL46 whole entry): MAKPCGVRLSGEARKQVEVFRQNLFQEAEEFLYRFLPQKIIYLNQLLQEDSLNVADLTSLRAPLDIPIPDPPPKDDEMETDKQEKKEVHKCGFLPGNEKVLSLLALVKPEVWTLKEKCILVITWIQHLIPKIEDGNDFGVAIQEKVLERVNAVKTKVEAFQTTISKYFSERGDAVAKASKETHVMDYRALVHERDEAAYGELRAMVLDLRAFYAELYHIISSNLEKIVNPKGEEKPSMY

Target	lysine labeling ratio R10:1
UniProt P01893 (lysine site: K210)	2.51 (inactive)
UniProt Q15149 (lysine site: K2350)	4.82 (inactive)
RBMX (lysine site: K217) (UniProt P38159)	8.01 (inactive)
TST (lysine site: K24) (UniProt Q16762)	2.33 (inactive)
ANP32B (lysine site: K68) (UniProt Q92688)	1.78 (active)
ATAD3B (lysine site: K505) (UniProt Q5T9A4)	0.98 (active)
PVR (lysine site: K90) (UniProt P15151)	3.33 (inactive)
METTL7A (lysine site: K210) (UniProt Q9H8H3)	1.36 (active)
RDX (lysine site: K165) (UniProt P35241)	2 (active)
KIAA1549 (lysine site: K1262) (UniProt Q9HCM3)	0.805 (active)
MSN (lysine site: K79) (UniProt P26038)	2.55 (inactive)
IARS (lysine site: K375) (UniProt P41252)	1.66 (active)
PSME2 (lysine site: K15) (UniProt Q9UL46)	6.45 (inactive)
DYNC1H1 (lysine site: K2286) (UniProt Q14204)	1.93 (active)
ITGA5 (lysine site: K965) (UniProt P08648)	0.705 (active)
SPTBN1 (lysine site: K1459) (UniProt Q01082)	0.588 (active)
CNP (lysine site: K197) (UniProt P09543)	2.88 (inactive)
